Holding throughout (assay type): functional
In assay [1] the target is Solute carrier family 2, facilitated glucose transporter member 1 (Homo sapiens) (UniProt P11166). The assay is described as follows: ST_JUDE_LEISH: Cytotoxicity at 2uM final concentration against transgenic Leishmania Mexicana promastigotes LmGLUT1 that are glucose transport deficient and complemented with the human glucose transporter GLUT1. Activity is measured by DNA content using SYBR green in vitro.

Assay [2] has as its target Hexose transporter 1 (Plasmodium falciparum) (UniProt O97467). The assay is described as follows: ST_JUDE_LEISH: Cytotoxicity at 2uM final concentration against transgenic Leishmania Mexicana promastigotes LmPfHT that are glucose transport deficient and complemented with the Plasmodium falciparum hexose transporter. Activity is measured by DNA content using SYBR green in vitro.

For assay [3], the target named is Glucose transporter (Leishmania mexicana) (UniProt O61059). The assay is described as follows: ST_JUDE_LEISH: Cytotoxicity at 2uM final concentration against transgenic Leishmania Mexicana promastigotes LmGT2 that are glucose transport deficient and complemented with the L. Mexicana glucose transporter 2. Activity is measured by DNA content using SYBR green in vitro.

We go through 12 molecules from ChEMBL document CHEMBL3433997, “St. Jude Leishmania screening dataset” (2016).

“And” between values parts separate entries of the source, which are not always exact repeats. Identical values can stand only once.

Chain of Solute carrier family 2, facilitated glucose transporter member 1 (Homo sapiens) (P11166 whole entry): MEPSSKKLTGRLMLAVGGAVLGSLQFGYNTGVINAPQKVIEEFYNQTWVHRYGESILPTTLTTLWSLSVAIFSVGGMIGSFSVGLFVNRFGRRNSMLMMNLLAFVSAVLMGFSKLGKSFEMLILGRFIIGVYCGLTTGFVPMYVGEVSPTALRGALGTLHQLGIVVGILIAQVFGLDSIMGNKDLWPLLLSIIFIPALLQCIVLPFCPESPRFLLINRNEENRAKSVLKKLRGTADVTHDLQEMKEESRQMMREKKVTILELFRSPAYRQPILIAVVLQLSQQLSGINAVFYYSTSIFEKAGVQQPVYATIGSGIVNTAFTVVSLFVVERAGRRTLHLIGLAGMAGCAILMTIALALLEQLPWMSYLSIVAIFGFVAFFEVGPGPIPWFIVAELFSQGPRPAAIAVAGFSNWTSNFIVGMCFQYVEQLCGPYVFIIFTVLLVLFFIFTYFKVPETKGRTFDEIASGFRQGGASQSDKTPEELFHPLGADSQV

One may read the inhibition as the relative decrease from the control value, in per cent. With `CO/C(=C\C=C\c1cc2cc(Cl)c(Cl)cc2[nH]1)C(=O)NCCCN1CCC(c2ccccc2)CC1`, the inhibition in assay [1] came to 2.73%; in assay [2], 5.04%; in assay [3], 1.33%.
For `Cc1cc(=NN=Cc2cccc(Cl)c2)c2ccccc2[nH]1`, the inhibition in assay [1] is 5.11%; in assay [2], 6.14%; in assay [3] it was 3.65%.
On to `Oc1ccc(Br)cc1-c1nc2ccc(Cl)cc2nc1-c1cc(Br)ccc1O`, for which the inhibition in assay [1] came to 1.9%; in assay [2] it was 1.4%; in assay [3], 2.66%.
For the molecule `CC1=C(C(=O)OC(C)C)C(c2ccccc2Cl)C2=C(CC(c3ccccc3)CC2=O)N1` (stereo unspecified), the values for the inhibition in assay [1], in assay [2] and in assay [3] were 7.11%, 6.69% and 7.36%, respectively.
`CCCCN(CCCC)/C(=N/C(=N)NCc1ccc(Cl)c(Cl)c1)NCCCCCCN/C(=N\C(=N)NCc1ccc(Cl)c(Cl)c1)N(CCCC)CCCC`: the inhibition was -0.73% in assay [1], -0.52% in assay [2] and -0.96% in assay [3].
For the molecule `CN(C(=O)C1(c2ccc(Cl)cc2)CC1)C1CCN(CCCCCNC(=O)/C=C/c2ccc(Cl)c(Cl)c2)CC1`, the inhibition in assay [1] was 0.14%; in assay [2], -0.37%; in assay [3], 4.56%.
For `Cc1cc(N[C@@H](Cc2ccccc2)C(=O)NCCc2ccccc2)nc(NCCc2cccs2)n1`, in that order: 3.32%, 0.76% and 1.55%.
On to `Cc1cc(N(C)C)nc(Nc2ccc(NC(=O)COc3ccccc3)cc2)n1`, for which the figures for the inhibition in assay [1], in assay [2] and in assay [3] were 2.72%, 7.92% and -2.15%, respectively.
On to `CCn1c(-c2cc(C)on2)nc2cnc(Oc3ccc(C(=O)N4CC(=O)N(C)C4C(C)(C)C)cc3)cc21` (stereo unspecified), for which the results for the inhibition in assay [1], in assay [2] and in assay [3] were -1.85%, 1.92% and 5.58%, respectively.
Consider `COc1ccc(CCNCCCCCCNCCc2ccc(Cl)c3ccccc23)cc1OC`, for which the figures for the inhibition in assay [1], in assay [2] and in assay [3] were 0.11%, 0.21% and 2.66%, respectively.
In the case of `CN(C)CC(O)C(c1ccccc1)c1ccc(Cl)cc1` (stereo unspecified), the inhibition in assay [1] came to 5.17%; in assay [2], 1.04%; in assay [3], 0.76%.
Turning to `Cc1[nH]c2cc(F)ccc2c(=O)c1Cc1ccc(Cl)cc1.Cc1[nH]c2cccc(F)c2c(=O)c1Cc1ccc(Cl)cc1`, the inhibition in assay [1] is 23.5% and 29.2%; in assay [2] it was 37.3% and 55.7%; in assay [3], 14.3% and 15%.
